Assay results taken from publication PMC12136788.
Numbering of substitutions follows the chain as printed. Whole data set: some 24,000 sequences, median “enrichment r” near 0.99, cut for the highest 2% near 3.7. Many of the other results were omitted from the sample, so the highest values are more common in it than they were.

T1: UNK ZnF1-3 (human, UniProt Q9C0B0 31-174)
T1 sequence: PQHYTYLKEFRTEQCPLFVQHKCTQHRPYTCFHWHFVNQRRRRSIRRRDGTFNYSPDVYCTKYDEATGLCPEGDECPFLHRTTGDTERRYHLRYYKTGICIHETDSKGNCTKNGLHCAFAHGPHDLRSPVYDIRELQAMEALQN

B1: chr1:178670160:178670161:-_ENSMUSG00000057335_ENSMUST00000057037|mus_mus|FALSE|FALSE (ssRNA)
RNA: GGGAGUUCUACAGUCCGACGAUCCUGAGGCCUCGAGUCAACAGACCGACCGUUGUUUCCUUCUGGUGUUUUAGAAUGAACUAAUGGAGGUAUCUUUCGGAAGUUGAGACUUUCAUCAAAAACACGAUCAACCAACUCUUCUCUCAACAGAGGAUUGAGCAUCA
B2: 98562344_98563384_6126_CDS_ENSG00000196367_ENST00000456197|human|control|control (ssRNA)
RNA: GGGAGUUCUACAGUCCGACGAUCCCAUGCUCAUCACUGCCAGGCGCGUCUUCACCAGCUCCAGACUCAGCAUCACCAGCUCGCUUGUACCUGAGGUGGCUUCGGUGCUUCCUGACGCUGCCUGAGGGUUUAAAUGCUCCCGGACAACAGAGGAUUGAGCAUCA
B3: 33247490_33252972_1089_CDS_ENSG00000083642_ENST00000315596|human|control|control (ssRNA)
RNA: GGGAGUUCUACAGUCCGACGAUCCCUGCCCAAGUAGCACUGCCAAAGUGGCUUGUUUUGAGAAGCCAAUUCUGAAUCCUUUGCCCCAAACAUUUUUGCCAGUAGUUUAACAACUUGUAGGCGCUCCUCAUUAUCAUUGCUCUUCAACAGAGGAUUGAGCAUCA
B4: chr12:39756943:39756944:-_ENSG00000139116_ENST00000544797|hu_mus|hu_hu_hu_mus_False|1_18 (ssRNA)
RNA: GGGAGUUCUACAGUCCGACGAUCGGUUUGGCUGUUACCCCCAAGGGAAUCCUGCAAGAGUCUUGUCAGCUUAGAGUCUCUGUAAGGGACAUGGGUGGCUCUCUUGCUCUUGUCCCCCAAGGCACUUAUUACAUUCCCAAGUGCCAACAGAGGAUUGAGCAUCA
B5: chr2:224824363:224824364:+_ENSG00000135900_ENST00000258383|hu_mus|FALSE|FALSE (ssRNA)
RNA: GGGAGUUCUACAGUCCGACGAUCAGCUUCUUUCUCUAUGCCAAGGCUCUGACGUUUCGCCUCUUCGCUUUUGAUGUAGCAGCUAUUGAUAAAUGCAGUUUUGAGAAGGUCCAACGAAAAGGUUUCUUGUAAGCGAGAUCCAAACAACAGAGGAUUGAGCAUCA
B6: 64079182_64079302_4442_3pUTR_ENSMUSG00000025959_ENSMUST00000114086|mouse|control|control (ssRNA)
RNA: GGGAGUUCUACAGUCCGACGAUCCCCACAGCCAACAAAGGACUCUGAAGCAAGCAAGCACCAUCAUGGUAUCUCAGUGCGCCCUGCUCCAAGAGAGAUCAGGAGCAGAUCACAAAGACCUCACUGAUACAAAAGAGAAAUUACCAACAGAGGAUUGAGCAUCA
B7: chr4:136876768:136876769:-_ENSMUSG00000006699_ENSMUST00000051477|mus_hu|FALSE|FALSE (ssRNA)
RNA: GGGAGUUCUACAGUCCGACGAUCAAAAAAAAAAAAAAACACACACACACAAAAAUUUUUUUUUUGAAACAACAAAAAAAAAUAGUACUAAUCACUUUUCUGACAAUACAAUUACUCAAAAUUAACUAGUACUGGGAGGGGGAACAACAGAGGAUUGAGCAUCA
B8: chrX:12193597:12193598:+_ENSMUSG00000031007_ENSMUST00000033313|mus_mus|motif|central (ssRNA)
RNA: GGGAGUUCUACAGUCCGACGAUCACAAAGCUAGUCUCUUCUGAAAUCAACAUAGUAUUUUUAAUAAUUUUAAUAUCUCGGCGGAACCACACGGAUCACCAAACUUGCAGAAGAGAUUAAAAACAGCUAGCUUGCUAGUCAUAUCAACAGAGGAUUGAGCAUCA
B9: chr1:82457952:82457953:+_ENSG00000117114_ENST00000335786|hu_mus|motif|central (ssRNA)
RNA: GGGAGUUCUACAGUCCGACGAUCAGCUUUGCUGAAACAAUUUACAUGUCAUUAGAACUUUACCAUAAAAUAAAUUAAUUACGGAAUAUAGCCAGAAGGAAUAUGGAAGAGUAAUAUUUCUGUUUUAUUUUAUUUUUAUUUUAUCAACAGAGGAUUGAGCAUCA
B10: chr10:111893599:111893600:+_ENSG00000148700_ENST00000277900|hu_hu|FALSE|FALSE (ssRNA)
RNA: GGGAGUUCUACAGUCCGACGAUCAUUCAGACAGAUAGCUGUUUAUGGUGAAUUAUAAUAAUACUUCAUGAGGGCAGAGCUAAUUAAAACUAGUAAUUGCUUAAAAUUCAAAGCCAUUUCUGGACAUAUAAAAUGAGAGAUGAACAACAGAGGAUUGAGCAUCA
B11: 94906243_94906363_1931_3pUTR_ENSG00000149212_ENST00000536441|human|control|control (ssRNA)
RNA: GGGAGUUCUACAGUCCGACGAUCAAAUAAAACACAUCAUUGCACAUUACAGCCGCAAAAAACAAAAAAAAAAAAACAAACGGCUAAACUUUGACACUAGAGAACUGAAUAAUUUUUGAUGCUAUAUCACAAAUAGCUUCAAUGCAACAGAGGAUUGAGCAUCA
B12: chr10:111893621:111893622:+_ENSG00000148700_ENST00000277900|hu_hu|motif|central (ssRNA)
RNA: GGGAGUUCUACAGUCCGACGAUCUAAUUCAGACAGAUAGCUGUUUAUGGUGAAUUAUAAUAAUACUUCAUGAGGGCAGAGCGGAUUAAAACUAGUAAUUGCUUAAAAUUCAAAGCCAUUUCUGGACAUAUAAAAUGAGAGAUGCAACAGAGGAUUGAGCAUCA
B13: chr8:104081237:104081238:+_ENSG00000155097_ENST00000518738|hu_mus|motif|central (ssRNA)
RNA: GGGAGUUCUACAGUCCGACGAUCAACACACAGAAUUAUGCAUACCAUGAUAUCAAGGAGGAAAAUACCUCUUUAAAUAAACGGUUCGGUUUAUAAAUAAACUCUGAUUUUUUUCAGUACACAUUUACAGACCUGAUCAAUAAACAACAGAGGAUUGAGCAUCA
B14: 23644147_23644267_867_3pUTR_ENSMUSG00000028986_ENSMUST00000030841|mouse|control|control (ssRNA)
RNA: GGGAGUUCUACAGUCCGACGAUCUUGAAUAAGUGGUUCAGCUUGUACUGUUUUACUUAGGAAAUUCUUCGAUAUAAGAGGAAACCUGACUUUAGCAAGGAUAUCAACCAUGAAUGGCUGGCGGUUAGGCUCAUCAUAUUUCAACAACAGAGGAUUGAGCAUCA
B15: chr2:25965407:25965408:-_ENSG00000143970_ENST00000336112|hu_mus|motif|central (ssRNA)
RNA: GGGAGUUCUACAGUCCGACGAUCAUGUGCUGCCGGAAUAAAAUCUCUAGGCAGGCUCUUUUCAUCAGAUGCUUGGCCUCGGGAGAAUAUGUAAUUCUCCUGGCCUAAAGUGGUUUGCUCACUCACUGGUGCCUCAGUCUUACCCAACAGAGGAUUGAGCAUCA
B16: 82834861_82834981_3494_CDS_ENSG00000038427_ENST00000343200|human|control|control (ssRNA)
RNA: GGGAGUUCUACAGUCCGACGAUCUUCAUUGACAGUACCCACUUCUCCCAAUCCUUCGUCGAUAAUGGAGGAAGCUGUACCAGAAAACUUUUGCACAGCACUGGGAAGCACUGGAACAACAGAGCUGCUGACUGUGACCAGUUGCAACAGAGGAUUGAGCAUCA
B17: chr14:70842435:70842436:-_ENSG00000213463_ENST00000256366|hu_hu|motif|central (ssRNA)
RNA: GGGAGUUCUACAGUCCGACGAUCCUGCACCUGUAACCUGUGCUGCACUCUCAGAGACACAGCAUAGCCUGCAUUACGAAAGAGGUCGGCAGCAUCCUGGUGCAGCAGGUUCUUUAGGUCUUGGCCAUUUACCGAAAGGAUCUUCAACAGAGGAUUGAGCAUCA
B18: chr6:13622506:13622507:-_ENSG00000010017_ENST00000011619|hu_mus|FALSE|FALSE (ssRNA)
RNA: GGGAGUUCUACAGUCCGACGAUCAGGAAGCAAUGUAAAGCGACAAAAACCUGUCCCCAGUACAUAAUUAAAAAAAAAUCUAAAUUUCAAAUCAGCAGAGCCGGUCUACUUCCAUGUUGACUGUUUGCCACAAUGUGAGUGUGACAACAGAGGAUUGAGCAUCA
B19: chr1:109605286:109605287:-_ENSG00000197780_ENST00000461096|hu_mus|hu_hu_hu_mus_True|8_88 (ssRNA)
RNA: GGGAGUUCUACAGUCCGACGAUCAAGUUUCAGAGUAACAUUCAGUAUACUUAAAUCAUGCAAUUAUCCUUAUUAUAAGCUAAGCAGAAUAAUAAUUUAAUACCGUAAGUGAACUACACACAAAGCCGUGUAUUCAGAAAUGGUCAACAGAGGAUUGAGCAUCA
B20: chr10:111893621:111893622:+_ENSG00000148700_ENST00000277900|hu_hu|FALSE|FALSE (ssRNA)
RNA: B12 RNA with G82U, G83A
B21: chr18:56900473:56900474:+_ENSMUSG00000024590_ENSMUST00000025486|mus_mus|FALSE|FALSE (ssRNA)
RNA: GGGAGUUCUACAGUCCGACGAUCAACAUCUAUCUCUUCAAUGCACACGUUCCCCGUGGCUGAGGCAGAGUGGGAAAUGCUAACACUGCUGCUCGCCUCCGACUCCUCCACAUCAACUCUCUUCCGCUUUCCUCUGGUGGUGCGCAACAGAGGAUUGAGCAUCA
B22: chr14:35182089:35182090:-_ENSG00000165410_ENST00000422678|hu_mus|motif|central (ssRNA)
RNA: GGGAGUUCUACAGUCCGACGAUCCUUAAGAUCAAAUGGCACUUGGCUAUUAUUUUAUAGUGGCUUUCCUUCAAGGGAAACGGCAACACUGCCCCCCAGUUUCUCUCCCAGCGUCGAGCGGUCCUUAAUAUCGUCCAAGCCAUUCAACAGAGGAUUGAGCAUCA
B23: chr10:117127018:117127019:-_ENSMUSG00000020184_ENSMUST00000020408|mus_mus|FALSE|FALSE (ssRNA)
RNA: GGGAGUUCUACAGUCCGACGAUCAGAUGGAAAGGACUUCUCACAUACACUUCCAAAGUCCUUCCAAGCGGAGAUUAUUUAAAAUAUAAGGAAAAUAUAAACAGCCAAUGCAAAUUACUUAAAACACAAAUAUAAAAUAAACAACAACAGAGGAUUGAGCAUCA
B24: chr13:90244479:90244480:+_ENSMUSG00000012422_ENSMUST00000161568|mus_hu|FALSE|FALSE (ssRNA)
RNA: GGGAGUUCUACAGUCCGACGAUCCAAAAUGGUGUGCCCAGAGGAAAAGCAAGCACUAUUAAAUAUUAAUGCAAUCCUUAUCAACACAAAUUGAGCCAUUUUAAUAAAAAAGCUAGUCCAAAAAAGGUUCUCAUUCUAUAAAGACAACAGAGGAUUGAGCAUCA
B25: chr2:47387770:47387771:-_ENSG00000143933_ENST00000272298|hu_mus|hu_hu_hu_mus_True|18_38 (ssRNA)
RNA: GGGAGUUCUACAGUCCGACGAUCAAGGUUUAAGGACAAUGACAGUAAGAUAAGGGAAGAAAACAUGGAGGAAUGAAGUCCUAAUUACUAUACAUGCAUAUUUUUUUACAGUAGGGGAGAAACCUUUUUUACAGAUAAGUUACACAACAGAGGAUUGAGCAUCA
B26: chr17:26793470:26793471:+_ENSMUSG00000001576_ENSMUST00000167662|mus_hu|FALSE|FALSE (ssRNA)
RNA: GGGAGUUCUACAGUCCGACGAUCCGGAGCUUAGAGCCAAAAAUUACAAAUGGCAGAGACUUGAGCUAUCCAUAAGAUAAUUUUAAAAAUCCUUCCACUGGACACUCCCCUUCAUUACAAAAGUAUGCAAACAAUCUUGCUAUACAACAGAGGAUUGAGCAUCA
B27: chr3:58389949:58389950:+_ENSMUSG00000075700_ENSMUST00000107924|mus_hu|FALSE|FALSE (ssRNA)
RNA: GGGAGUUCUACAGUCCGACGAUCCAAGAAGAAAACCAUCAUACAUGCAUAAACCUUAUUUUCUUGGCCCCACUGCCAGAUGCUAGGAGCUUGCAUGCCAAAGAAAGCAAAAGGAUCCUUGCCAACAAUUAUUAAGCCUAUUAACAACAGAGGAUUGAGCAUCA

These binders were tested against T1, UNK ZnF1-3 (assay: nsRBNS (natural sequence RNA bind-n-seq); RBNS binding buffer (assumed for nsRBNS): 25 mM Tris pH 7.5, 150 mM KCl, 3 mM MgCl2, 0.01% Triton X-100, 500 ug/ml BSA, 20 U/ml SUPERase-In, 4 C; UNK is unkempt and MSI1 is Musashi-1; names of the RNAs are library labels; protein concentration not given here; high values mean tight binding).

Binder	binding signal [enrichment R]
B1	1
B2	0.681
B3	0.879
B4	0.497
B5	1
B6	1.03
B7	3.42
B8	1.81
B9	3.79
B10	4.42
B11	6.07
B12	4.04
B13	0.25
B14	0.91
B15	0.714
B16	0.912
B17	0.468
B18	2.67
B19	0.504
B20	5.27
B21	1.08
B22	1.04
B23	5.74
B24	4.62
B25	1.7
B26	3.67
B27	1.51
